From PubChem BioAssay AID1347084 (National Center for Advancing Translational Sciences (NCATS), 2019)
Where “and” joins values, the source holds several entries; their conditions need not be identical. Equal values may be shown once. Records with an inconclusive call do not appear. Calls of active or inactive are those of the source. Calls come from the whole dose curve.

Test: qHTS for Inhibitors of the Functional Ribonucleoprotein Complex (vRNP) of Lymphocytic Choriomeningitis Arenaviruses (LCMV): LCMV Confirmatory Screen - GLuc reporter signal
Details: LCMV minigenome vRNP, Gaussia luciferase reporter; series mostly up to 53.9 µM

SMILES | Potency
CC(C)(C)C1CCC(CC2=C(O)c3ccccc3C(=O)C2=O)CC1 (configuration not stated) | 6.11 µM (active)
CCN(CC)C(=O)N[C@@H]1C=C2c3cccc4[nH]cc(c34)C[C@@H]2N(C)C1 | inactive
CCn1c(-c2nonc2N)nc2cnc(Oc3cccc(NC(=O)c4ccc(OCCN5CCOCC5)cc4)c3)cc21 | 4.32 µM (active)
FC(F)(F)c1ccc(C=Cc2nc(COc3ccc(CCCCn4ccnn4)cc3)co2)cc1 | 0.0153 µM (active)
O=C1Cc2cc(CCN3CCN(c4nsc5ccccc45)CC3)c(Cl)cc2N1 | inactive
CC1=C(C)C(=O)C(CCCCC#CCCCC#CCO)=C(C)C1=O | 19.3 µM (active)
CC(O)C(O)[C@H]1CNc2nc(N)[nH]c(=O)c2N1 (some centres not stated) | inactive
CCC(C)c1nccnc1OC (configuration not stated) | inactive
CCCCCN=C(N)N/N=C/c1c[nH]c2ccc(OC)cc12 | 9.68 µM (active)
Cc1ccccc1-n1c(Cn2nc(-c3cccc(O)c3)c3c(N)ncnc32)nc2cccc(C)c2c1=O | 30.6 µM (active)
Oc1cc(Cl)ccc1Oc1ccc(Cl)cc1Cl | 22.2 µM (active)
O=C(Nc1ccccc1)c1cc([N+](=O)[O-])ccc1Cl | 24.3 µM (active)
CCc1cncnc1N1CCN(Cc2nc3ccc(C(F)(F)F)cc3[nH]2)CC1 | 4.44 µM (active)
CC[C@@H](C(=O)O)[C@@H]1O[C@@H]([C@@H](C)[C@H](O)[C@H](C)C(=O)[C@H](CC)[C@H]2O[C@]3(C=C[C@@H](O)[C@]4(CC[C@@](C)([C@H]5CC[C@](O)(CC)[C@H](C)O5)O4)O3)[C@H](C)C[C@@H]2C)[C@@H](C)C[C@@H]1C | 0.0627 µM (active)
COc1ccc(Cc2nccc3cc(OC)c(OC)cc23)cc1OC | 1.93 µM (active) and 3.43 µM (active)
CO/C=C(/C(=O)OC)c1ccccc1Oc1cc(Oc2ccccc2C#N)ncn1 | 4.98 µM (active)
Cc1cccc(-c2[nH]c(C(C)(C)C)nc2-c2ccc3c(c2)OCO3)n1 | 3.43 µM (active)
CC(O)(P(=O)(O)O)P(=O)(O)O | inactive
Clc1nccc2c1ccc1ccccc12 | inactive
O=C(Nc1ccccc1)Nc1ccc(-c2ccc(C(=O)[C@H]3CCC[C@H]3C(=O)O)cc2)cc1 | inactive
COc1ccc2c(c1OC)CN1CCc3cc4c(cc3C1C2)OCO4 (configuration not stated) | 24.3 µM (active)
COc1cc2c(cc1OC)CC(=O)N(CCCN(C)C[C@H]1Cc3cc(OC)c(OC)cc31)CC2 | inactive
Cc1ncc([N+](=O)[O-])n1CC(C)O (configuration not stated) | inactive
CCCCCC[C@H]1C(=O)O[C@H](C)[C@H](NC(=O)c2cccc(NC=O)c2O)C(=O)O[C@@H](C)[C@@H]1OC(=O)CC(C)C | 0.0343 µM (active)
O=C(Nc1ccc([N+](=O)[O-])cc1Cl)c1cc(Cl)ccc1O | 0.863 µM (active)
CCCCC/C(C=O)=C\c1ccccc1 | inactive
CCC1OC2(C)C(O)C(/C=C/C=C/C=C/c3oc(=O)cc(OC)c3C)OC1(C)C2OC(C)=O (configuration not stated) | 0.109 µM (active)
